In PubChem BioAssay AID686971 (National Center for Advancing Translational Sciences (NCATS), 2013):
About 7,500 (2.1%) of roughly 360,000 compounds were called active. Not shown: some 8% with an inconclusive outcome. This is one part of a sample in which actives are shown more often than they occur. Calls follow the shape of the dose curve; as a rule, active = well fitted cell-killing curve with a large enough effect; inconclusive = small, poorly fitted or top-dose-only effect, or effect the other way, or another doubt; inactive = no such curve, though single readings can be large or run the other way.

Test: qHTS for induction of synthetic lethality in tumor cells producing 2HG: qHTS for the HT-1080-IDH1KD cell line;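 as to activity, negative = toxicity: 0% = DMSO wells and -100% = cell-free medium wells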
Conditions: HT-1080 IDH1 knockdown viability, ATP luminescence, 48 h; series mostly up to 46.1 µM; activity, negative = toxicity: at the top concentration
Summary of the method: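 Viability of IDH1-knockdown HT-1080 fibrosarcoma cells was assessed by CellTiter-Glo after 48 h at 37 °C with titrated compound; concentration-effect curves were classified by fit quality and response size.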
Potency is read from the fitted curve at half-maximal effect.

| Structure (SMILES) | Potency | activity, negative = toxicity |
| --- | --- | --- |
| Cc1ccn(CC(=O)NC2CCCN(Cc3ccccc3F)C2)n1 (stereo not drawn) | – | 2.55% (inactive) |
| COc1cc(/C=C2\Oc3ccc(C#Cc4ccc(O)cc4)cc3C2=O)cc(OC)c1 | – | -24.1% (inactive) |
| CCOC(=O)c1cc(C)nc(S(C)(=O)=O)c1C#N | 20.6 µM (active) | – |
| Cc1ccc(-c2csc(-c3cc(C)on3)n2)cc1 | – | 21.4% (inactive) |
| CC(OC(=O)c1ccc2ccccc2n1)C(=O)c1ccccc1 (stereo not drawn) | – | -1.33% (inactive) |
| O=C(Nc1ccc(C(=O)N2CCOCC2)cc1)Nc1cccc(C(F)(F)F)c1 | – | -0.769% (inactive) |
| O=C(OCc1cn([C@@H]2C[C@H](c3ccc(Cl)cc3)N(Cc3cccs3)C[C@H]2O)nn1)c1ccccc1 | – | 1.15% (inactive) |
| COC(=O)c1ccc2c(c1)S(=O)(=O)NC2C (stereo not drawn) | – | 7.29% (inactive) |
| OCCCNc1nccc(-c2cc(Nc3cccc(Cl)c3)ncn2)n1 | – | -29.6% (inactive) |
| CC(C)(C)CC(=O)Nc1nc(C(N)Cc2ccc(C(F)(F)F)cc2)cs1 (stereo not drawn) | 18.4 µM (active) | – |
| O=C(OC12CC3CC(CC(C3)C1)C2)c1ccc(NCc2cc(O)ccc2O)cc1 | 23.1 µM (active) | – |
| CCc1ccccc1NC(=O)[C@@H]1CCC(=O)N1C1OC(=O)c2c1ccc(OC)c2OC (stereo partly drawn) | – | -3.7% (inactive) |
| CN(C)CCNC(=O)c1ccc(Cl)c2cc3ccccc3nc12 | 10.3 µM (active) | – |
| Cc1cc(C(=O)Nc2nnc(C3CC3)s2)c(C)s1 | – | -1.67% (inactive) |
| Cc1onc(-c2c(Cl)cccc2Cl)c1C(=O)c1c[nH]c(C(=O)NC2CC2)c1 | – | -15.5% (inactive) |
| Cc1cc(C)cc(C(=O)NCCN2CCOCC2)c1 | – | 2.86% (inactive) |
| CCOC(=O)c1c(C)[nH]c2c1-c1ccccc1C(=O)C2=O | 2.91 µM (active) | – |
| COc1ccc(/C=N/NC(=O)C2CC2)c(OC)c1OC | – | 16.6% (inactive) |
| COC(=O)Cc1ccc(OCC(=O)Nc2ccc(OC(F)(F)F)cc2)cc1 | – | 4.71% (inactive) |
| CSc1nc(N(C)NC(=O)c2cccc(C)c2)c2ccccc2n1 | 0.0461 µM (active) | – |
| CC(C)c1cc(Cn2c3ccccc3c(=O)n2C(C)Cn2cc(C3CC3)nn2)on1 (stereo not drawn) | – | -8.19% (inactive) |
| Cc1nnc(NC(=O)c2ccc3nccnc3c2)s1 | – | 18.6% (inactive) |
| Cc1ccccc1C#CC1=CC(=O)CC(C)(C)C1 | – | -9.77% (inactive) |
| O=C1c2ccccc2C(c2nc3ccccc3[nH]2)N1c1ccccc1 (stereo not drawn) | – | 6.09% (inactive) |
| CNC(=O)c1ccc(CN(C)C(=O)c2cc(C3CC3)nc3c2cnn3C(C)C)cc1 | – | -15.6% (inactive) |
| COC(=O)c1cn(CC(=O)NCc2cccs2)c2ccccc12 | – | -28% (inactive) |
| CC(=O)N/N=C(\C)c1ccc(Br)cc1Br | – | 0.294% (inactive) |
| CCCCc1nnc(NC(=O)CS(=O)(=O)Cc2ccccc2)s1 | – | -1.65% (inactive) |
